# According to PubChem BioAssay:
# The source made the active and inactive calls.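 How the source made its calls, unless noted: active means z-score of at least 1.8 in each of two replicates, scored against plate mean and spread of sample wells; inactive means the rest.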
# Assays:
# [1] = survival rescue of mitochondrial mutant cells in low glucose, primary screen, MELAS cybrids, Rieske KO mouse fibroblasts, CellTiter-Glo (AID 1508586;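 active means mean z-score across replicates of 1.96 or higher in either the MELAS or the Rieske mutant cell line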;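 further: test concentration not given here; z relative to plate mean and SD of compound and empty wells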)
# [2] = viability rescue of complex I mutant cybrids, primary screen, cell-based, galactose medium, ATP luminescence (AID 1645843); conditions: complex I mutant cybrid cells, 72 h, stronger effect = higher value;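 further: positive z means more ATP and so rescue of galactose-driven cybrid death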
# [3] = MELAS cybrid survival, CellTiter-Glo 48 h, stronger effect = higher value
# [4] = Rieske KO mouse fibroblast survival, CellTiter-Glo 72 h
Structure (SMILES),"z-score [1, 3]","z-score [1, 4]",z-score [2]
COc1cccc(C(=O)N2CCN3C(=O)[C@H](C(C)C)NC(=O)[C@H]3C2)c1,-0.0303 (inactive),-0.513,0.605 (inactive)
COc1ccc(CN2C[C@H](C(=O)Nc3ccc4c(c3)CCC4)C[C@H](C(=O)N3CCCCC3)C2)cc1OC,0.5 (inactive),0.0365,-1.66 (inactive)
CCN(CC)C(=O)c1cc(-c2ccc(C)s2)cc(S(=O)(=O)N2CCOCC2)c1,-0.0477 (inactive),0.74,-0.44 (inactive)
O=C(Cn1cnnn1)N1CC(=O)N(C2CCCCC2)CC(OCc2ccccc2)C1 (stereo unspecified),-0.326 (inactive),0.527,0.21 (inactive)
CC[C@@H]1NC(=O)[C@H]2CN(C(=O)Oc3cccc4ccccc34)CCN2C1=O,0.408 (inactive),0.404,-1.61 (inactive)
CC(C)CNC(=O)[C@@H]1C[C@H](CN2CCOCC2)CN(Cc2nccn2C)C1,0.0237 (inactive),0.267,0.2 (inactive)
CCc1nc(CNc2cc(C(=O)NCc3ccccn3)cc(S(=O)(=O)N3CCCC3)c2)c(C)[nH]1,-0.302 (inactive),-0.597,0.97 (inactive)
Cc1cc(-c2cc3c(n(Cc4cccnc4)c2=O)CCN(C(=O)c2n[nH]c4c2CCC4)C3)ccc1F,-0.505,4.42,-1.53 (inactive)
CC(C)CN1CC(OCc2cccc(F)c2)CN(Cc2cccn2-c2ncccn2)CC1=O (stereo unspecified),-0.291 (inactive),-0.624,0.085 (inactive)
CC(C)CN1CC(OCc2cccc(F)c2)CN(C(=O)Cn2cnc3ccccc3c2=O)CC1=O (stereo unspecified),-0.0292 (inactive),0.00727,-0.43 (inactive)
CCn1nc(C(=O)N(C)Cc2ccco2)c2c1CCC(N(C)Cc1ccon1)C2 (stereo unspecified),-0.655 (inactive),-0.252,-1.03 (inactive)
O=C(NCc1ccccn1)c1cc(NCC2CC2)cc(S(=O)(=O)N2CCCC2)c1,-0.201 (inactive),-0.67,0.59 (inactive)
CC(C)Cn1nc(C(=O)N2CCOCC2)c2c1CCC(NCc1ccc(F)cc1)C2 (stereo unspecified),0.123 (inactive),-0.12,0.625 (inactive)
CC(C)CN1C[C@@H](CN2CCOCC2)C[C@@H](C(=O)N2CCCC2)C1,-0.0982 (inactive),-0.607,-0.485 (inactive)
CCCCNC(=O)[C@@H]1C[C@H](CN2CCOCC2)CN(Cc2ccc3ccccc3c2)C1,0.321 (inactive),0.627,-0.385 (inactive)
CC(C)N1C(=O)N(C)C2(CCN(Cc3ccc4c(c3)Cc3ccccc3-4)CC2)C1=O,-0.247 (inactive),-0.55,0.225 (inactive)
CC(C)C[C@H]1C(=O)N2CCN(Cc3cnn(-c4ccccc4)c3)C[C@@H]2C(=O)N1C,0.221 (inactive),-0.165,-0.345 (inactive)
CN(Cc1ccco1)C(=O)c1nn(C)c2c1CC(N1CCOc3ccc(Cl)cc3C1)CC2 (stereo unspecified),-0.11 (inactive),0.109,-0.61 (inactive)
Cc1nn(C)cc1CNc1cc(C(=O)NCc2cn3ccccc3n2)cc(S(=O)(=O)NC(C)C)c1,-0.236 (inactive),-0.702,-0.11 (inactive)

Structure (SMILES),"z-score [1, 3]","z-score [1, 4]",z-score [2]
Cc1ccn2cc(C(=O)N3CCc4c(cc(-c5ccc(OC(F)(F)F)cc5)c(=O)n4C)C3)nc2c1,-0.191 (inactive),-0.543,1.4 (inactive)
COc1ccc(CN2C[C@@H](CN3CCOCC3)C[C@@H](C(=O)NCC(C)C)C2)cc1OC,0.036 (inactive),-0.053,0.1 (inactive)
CC(=O)c1cccc(-c2cc3c(n(C)c2=O)CCN(C(=O)c2ccc4[nH]c5c(c4c2)CCCC5)C3)c1,-0.0854 (inactive),-0.491,-1.45 (inactive)
O=C1[C@@H]2C[C@@H](O)CN2C(=O)[C@H]2CN(Cc3ccc(CN4CCCCC4)s3)CCN12,-0.179 (inactive),-0.745,0.32 (inactive)
CC(C)[C@@H]1NC(=O)[C@H]2CN(C(=O)c3ccccc3Cl)CCN2C1=O,-0.296 (inactive),-0.445,1.57 (inactive)
COc1cc(CN2CCc3c(cc(-c4cccc(F)c4)c(=O)n3CCn3ccc(C)n3)C2)ccc1O,0.37 (inactive),0.944,-0.15 (inactive)
COCc1ccc(C(=O)N2CCc3c(cc(-c4ccncc4)c(=O)n3CCN3CCCCC3)C2)o1,-0.345 (inactive),0.626,0.77 (inactive)
Cc1nnc(CN(C)C(=O)c2cc(-c3ccc(C)s3)cc(S(=O)(=O)N3CCOCC3)c2)o1,-0.234 (inactive),-0.11,0.29 (inactive)
COc1ccc(CCNC2CCc3c(c(C(=O)N(C)C)nn3CC3CCCCC3)C2)cc1 (stereo unspecified),-0.342 (inactive),0.349,-1.19 (inactive)
O=C1N[C@@H](Cc2c[nH]c3ccccc23)C(=O)N2C[C@@H](NCc3ccccc3Cl)C[C@@H]12,-0.311 (inactive),0.134,-0.945 (inactive)
Cc1ccnn1CCC(=O)N1CCc2c(cc(Cc3ccccc3F)c(=O)n2Cc2cccnc2)C1,-0.36 (inactive),-0.461,0.325 (inactive)
CCn1nc(C(=O)N2CCCCC2)c2c1CCC(NCc1ccc3c(c1)OCO3)C2 (stereo unspecified),-0.251 (inactive),0.426,-1.14 (inactive)
CN(C)CCCNC(=O)[C@@H]1C[C@H](CN2CCOCC2)CN(Cc2ccc3ccccc3c2)C1,-0.234 (inactive),-0.142,0.05 (inactive)
CCc1cc(C(=O)N2CCc3c(c(C(=O)N4CCN(c5ccccc5)CC4)nn3CC)C2)n(C)n1,-0.699 (inactive),-0.0183,0.405 (inactive)
O=c1c(/C=C/c2ccccc2)cc2c(n1Cc1ccccn1)CCN(C1CCOCC1)C2,-0.0238 (inactive),0.293,0.925 (inactive)
Cc1[nH]cnc1CNc1cc(C(=O)Nc2cccc(N(C)C)c2)cc(S(=O)(=O)N2CCCC2)c1,-0.329 (inactive),-0.954,0.055 (inactive)
C[C@@H](O)[C@@H]1NC(=O)[C@@H]2C[C@H](NCc3cc4ccccc4s3)CN2C1=O,-0.64 (inactive),-0.73,-0.615 (inactive)
O=C1N[C@H](Cc2ccc(O)cc2)C(=O)N2CCN(C(=O)c3cccc4ccccc34)C[C@H]12,0.285 (inactive),-0.378,-0.195 (inactive)
Cc1ccc(Cl)cc1NC(=O)N[C@H]1C[C@H]2C(=O)N[C@H](C(C)C)C(=O)N2C1,-0.17 (inactive),0.0408,-0.745 (inactive)

Structure (SMILES),"z-score [1, 3]","z-score [1, 4]",z-score [2]
CC(C)C[C@@H]1NC(=O)[C@H]2CN(S(=O)(=O)c3cccc4ccccc34)CCN2C1=O,-0.496 (inactive),-0.159,-0.92 (inactive)
Cc1ncsc1CCn1nc(C(=O)NC2CC2)c2c1CCN(C(=O)C1Cc3ccccc3O1)C2 (stereo unspecified),-0.25,4.81,-0.18 (inactive)
Cc1ncc(CNc2cc(C(=O)Nc3cccc(N(C)C)c3)cc(S(=O)(=O)N3CCCC3)c2)[nH]1,-0.563 (inactive),-0.237,0.295 (inactive)
CC[C@@H]1NC(=O)[C@H]2CN(CCC(C)C)CCN2C1=O,0.225 (inactive),0.0851,-0.555 (inactive)
O=C(NCCN1CCOCC1)c1cc(-c2ccccc2)cc(S(=O)(=O)N2CCSCC2)c1,-0.0926 (inactive),-0.421,1.53 (inactive)
CCN1C(=O)N(CC(N)=O)C(=O)C12CCN(CC(C)Cc1ccc3c(c1)OCO3)CC2 (stereo unspecified),0.0615 (inactive),-0.343,1.17 (inactive)
CN(C)C1CCN(C(=O)c2cc(-c3ccccc3)cc(S(=O)(=O)N3CCSCC3)c2)C1 (stereo unspecified),0.666 (inactive),0.00446,0.465 (inactive)
CCCCc1ncc(CN2CCc3c(cc(-c4ccncc4)c(=O)n3C/C=C/c3ccccc3)C2)[nH]1,-0.405 (inactive),-0.0119,-0.41 (inactive)
Cc1ccnn1CCC(=O)N1CC(=O)N(CC(C)C)CC(OCc2ccccn2)C1 (stereo unspecified),-0.157 (inactive),-0.668,0.98 (inactive)
Cc1ccc(C(=O)N[C@H]2C[C@H]3C(=O)N[C@@H](Cc4ccc(O)cc4)C(=O)N3C2)cc1F,-0.462 (inactive),-0.468,0.075 (inactive)
CN(C)c1ccc(/C=C/CN2CC(=O)N(CCCN3CCCC3=O)CC(O)C2)cc1 (stereo unspecified),-0.11 (inactive),-0.286,0.35 (inactive)
CCC(CC)CNc1cc(C(=O)NCCN(C)C)cc(S(=O)(=O)Nc2ccc(OC)cc2)c1,-0.364 (inactive),0.972,-1.11 (inactive)
O=C(c1nn(Cc2ccccn2)c2c1CN(C/C=C/c1ccco1)CC2)N1CCc2ccccc2C1,-0.442 (inactive),-0.213,-0.345 (inactive)
CC(C)[C@@H]1NC(=O)[C@@H]2C[C@H](NC(=O)c3cccc(Cl)c3)CN2C1=O,9 (active),-0.848,-0.675 (inactive)
COCCN1C(=O)N(C)C(=O)C12CCN(Cc1cnc(-c3ccccc3)s1)CC2,-0.0934 (inactive),-0.895,-0.285 (inactive)
COc1ccc(CN2C(=O)N(C)C3(CCN(Cc4cccn4-c4ccccn4)CC3)C2=O)cc1,-0.452 (inactive),-0.368,0.16 (inactive)
CC(C)CNC(=O)[C@H]1CNC[C@@H](CN2CCOCC2)C1,0.0168 (inactive),0.121,-0.045 (inactive)
COCc1ccc(CN2CCC3(CC2)C(=O)N(C2Cc4ccccc4C2)C(=O)N3CC(C)C)o1,-0.309 (inactive),-0.702,1.99 (active)
Cn1c2c(cc(Cc3ccccc3F)c1=O)CN(C(=O)c1ccc(C#CC(C)(C)O)o1)CC2,-0.447 (inactive),0.668,-0.48 (inactive)
